TsaE inh – qHTS Assay for Inhibitors of YjeE; purified YjeE enzyme, qHTS inhibition assay; hit rate 0.05% among 71,000; Potency, µM; tRNA threonylcarbamoyladenosine biosynthesis protein TsaE (Escherichia coli (strain …
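Purified YjeE (10 uM) with BODIPY Texas Red-labeled ADP probe (2 uM); compounds pin-transferred, 15 min at room temperature. Binding inhibition read as decreased fluorescence polarization; ADP titration as control.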
Tau filament bind – qHTS Assay for Tau Filament Binding. Microtubule-associated protein tau (Homo sapiens), P10636. recombinant tau filaments, thioflavin S fluorescence, 15 h; filaments grown with octadecylsulfate alongside compound. Potency, µM (highest dose often 57.1 µM), for the others: top-dose activity change, negative = inhibition. hit rate 2% among 71,000. AID 596, 2007;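 also: potency is read from the fitted curve at half-maximal effect; % is scaled to controls: 0 for no effect and ±100 for the full control effect; actives lower thioflavin S fluorescence by blocking filaments or displacing dye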
Target sequence (P10636 whole entry, looked up): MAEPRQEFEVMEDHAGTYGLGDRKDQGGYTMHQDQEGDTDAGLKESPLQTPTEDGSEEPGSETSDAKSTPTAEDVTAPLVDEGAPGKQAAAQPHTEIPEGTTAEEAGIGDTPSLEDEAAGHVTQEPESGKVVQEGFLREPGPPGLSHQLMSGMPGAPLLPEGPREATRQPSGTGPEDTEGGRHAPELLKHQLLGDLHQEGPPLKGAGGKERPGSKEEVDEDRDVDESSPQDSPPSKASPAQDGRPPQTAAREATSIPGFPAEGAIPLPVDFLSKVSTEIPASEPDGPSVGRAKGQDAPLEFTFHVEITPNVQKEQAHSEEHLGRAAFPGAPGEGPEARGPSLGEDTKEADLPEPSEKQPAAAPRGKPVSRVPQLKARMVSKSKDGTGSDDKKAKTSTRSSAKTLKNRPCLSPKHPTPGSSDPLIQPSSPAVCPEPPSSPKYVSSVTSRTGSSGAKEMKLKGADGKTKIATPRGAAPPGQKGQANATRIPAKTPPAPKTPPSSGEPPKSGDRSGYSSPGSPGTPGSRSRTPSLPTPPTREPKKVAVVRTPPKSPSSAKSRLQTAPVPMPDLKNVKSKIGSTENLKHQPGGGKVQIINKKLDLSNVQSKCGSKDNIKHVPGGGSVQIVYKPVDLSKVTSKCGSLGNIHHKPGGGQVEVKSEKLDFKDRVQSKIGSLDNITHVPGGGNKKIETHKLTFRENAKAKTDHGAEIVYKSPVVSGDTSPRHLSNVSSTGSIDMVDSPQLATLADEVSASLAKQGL
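Tau 2 uM in ThS buffer dispensed; compound added; 60 uM ODS added (finals 1 uM tau, 30 uM ODS); 15 h 37 C; fluor ex450/em510.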
Pol III holo inh – qHTS Assay for Inhibitors of DNA Polymerase III Holoenzyme System; reconstituted DNA polymerase III holoenzyme replication, biochemical; Potency, µM (series often up to 57.1 µM), inactives show top-dose activity change, negative = inhibition; hit rate 0.25% among 71,000; AID 603, 2007; also: potency is read from the fitted curve at half-maximal effect; % is scaled to controls: 0 for no effect and ±100 for the full control effect
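Reconstituted *E. coli* holoenzyme (0.35 nM Pol III, 1 nM beta, 154 nM SSB, 2 nM primase) was preincubated with compound for 15 min at RT. Synthesis on 1.4 nM ssM13Gori ran 35 min, then was stopped with PicoGreen/EDTA and read as dsDNA fluorescence.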
BRCT inh red – qHTS Assay for Inhibitors of BRCT-Phosphoprotein Interaction (Red Fluorophore); Potency, µM (titrated, usually from 76.9 µM), for inactives: top-dose activity change, negative = inhibition, actives largely listed as inhibitors; Breast cancer type 1 susceptibility protein (Homo sapiens), P38398; AID 892, 2007; BRCT-phosphopeptide binding, red fluorescence polarization; hit rate 0.03% among 75,000; also: % is scaled to controls: 0 for no effect and ±100 for the full control effect
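Fluorescence polarization: 100 nM His-tagged BRCA1 BRCT with 100 nM TAMRA-labelled phospho-BACH1 decapeptide, phosphate buffer pH 7.3 with 150 mM NaCl, DTT, 0.01% Tween 20; 12 min RT. Binding inhibition seen as FP decrease.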
BRCT inh green – qHTS Assay for Inhibitors of BRCT-Phosphoprotein Interaction (Green Fluorophore) | Breast cancer type 1 susceptibility protein (Homo sapiens), P38398 | BRCA1 BRCT-phosphopeptide binding, green fluorescence polarization | Potency, µM (top dose mostly 76.9 µM), without a hit: at the highest dose activity change, negative = inhibition, actives largely listed as inhibitors | hit rate 0.05% among 75,000 | AID 875, 2007;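 also: potency is read from the fitted curve at half-maximal effect; plate controls were peptide without protein for full effect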
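Compounds were incubated for 12 min at room temperature with a complex of 100 nM fluorescein-tagged pBACH1 decapeptide and 250 nM His-tagged BRCT protein. Buffer was phosphate pH 7.3 with EDTA, DTT and Tween 20. Disruption of binding lowers the polarization signal.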
Hsp90 Hop PPI – qHTS Assay for Disrupters of an Hsp90 Co-Chaperone Interaction; AlphaScreen TPR2A-His6 binding biotin-Hsp90 C-terminal peptide; Potency, µM (series often up to 57 µM), inactives show at the top dose activity change, negative = inhibition; hit rate 0.44% among 71,000; active = well fitted curve in either direction with a large enough effect; inconclusive = small, poorly fitted or top-dose-only effect, or another doubt; also: potency is read from the fitted curve at half-maximal effect; % is scaled to controls: 0 for no effect and ±100 for the full control effect
* hit, by the source's call; i = inactive; ? = inconclusive; . = not tested or not shown; ! = a repeat was not active; [ ] = another dose, or the depositor's remark. In the library only some 2.4% were active in any assay of this set; here they are far more common. Unless noted, calls follow the shape of the dose curve; as a rule, active = well fitted curve in the direction sought with a large enough effect; inconclusive = small, poorly fitted or top-dose-only effect, or another doubt; inactive = no such curve, though single readings can be large; an effect the other way counts as inactive or inconclusive.

SMILES	TsaE inh	Tau filament bind	Pol III holo inh	BRCT inh red	BRCT inh green	Hsp90 Hop PPI
CN[C@@H](CC(C)C)C(=O)N[C@@H]1C(=O)N[C@H](CC(N)=O)C(=O)N[C@H]2C(=O)N[C@H]3C(=O)N[C@H](C(=O)N[C@H](C(=O)O)c4cc(O)cc(O)c4-c4cc3ccc4O)[C@H](O)c3ccc(c(Cl)c3)Oc3cc2cc(c3O[C@@H]2O[C@@H](CO)[C@@H](O)[C@@H](O)[C@H]2O[C@H]2C[C@](C)(N)[C@H](O)[C@H](C)O2)Oc2ccc(cc2Cl)[C@@H]1O	i	-4%	-6%	-3%	-2%	-11%
Cc1ccc(S(=O)(=O)CCc2nnc(NC(=O)c3cnccn3)s2)cc1	i	2%	1%	0%	1%	-6%
COc1ccc(-n2cnnc2SCc2ncc(-c3ccccc3)o2)cc1	i	0%	5µM*	-3%	3%	-3%
CCOC(=O)OCC	i	8%	-6%	1%	-3%	-3%
Cc1ccc2oc3c(c(=O)c2c1)C(c1cccc(Cl)c1)N(CCCN1CCOCC1)C3=O (configuration not stated)	i	13µM*	-1%	1%	-1%	-2%
O=C(C[C@@H]1C=Cc2ccccc2N1C(=O)c1ccccc1)c1ccccc1	i	-7%[11.4 µM]	-11%[11.4 µM]	-1%[15.4 µM]	-2%[15.4 µM]	-5%[11 µM]
NC(=O)c1cc(-c2ccccc2)sc1NC(=O)Cc1ccc(S(=O)(=O)N2CCOCC2)s1	i	7.9µM*	0%	0%	0%	-14%
Nc1ccn([C@@H]2O[C@H](COC(=O)C34CC5CC(CC(C5)C3)C4)[C@@H](O)[C@@H]2O)c(=O)n1	i	2%[11.4 µM]	-12%[11.4 µM]	0%[15.4 µM]	-1%[15.4 µM]	-9%[11 µM]
COc1ccc(C(=N/O)/C(=N/O)c2ccc(OC)cc2)cc1	i	-16%	-6%	1%	-1%	-3%
N.N.O=C(O)C1(C(=O)O)CCC1.[Pt]	i	1%	7.9µM*	1%	-2%[3.08 µM]	?
Cc1cc(NC(=O)CSc2nc3c(c(-c4cccnc4)c2C#N)CCC3)no1	i	286%[11.4 µM]	3.2µM*	2%	0%	-1%[11 µM]
CCOC(=O)c1c(C)oc2ccc(NS(=O)(=O)c3ccc4c5c(cccc35)C(=O)N4)cc12	i	7.9µM*	-1%	-2%	2%	-3%
CCN(CC)CCC[C@H](C)Nc1c2ccc(Cl)cc2nc2ccc(OC)cc12	i	.	32µM*!	-1%[34.4 µM]	?	2%[26 µM]
O=c1c(-c2ccccc2)nc2cnc(Oc3ccccc3)nc2n1C[C@H]1CCCO1	i	-16%	-4%	1%	-1%	-1%
CCOC(=O)NCc1ccc2c(c1)cc(C)n2C	i	?	-1%	-6%	-10%	-5%
CCOc1ccc(C2c3c(oc4cc(C)c(C)cc4c3=O)C(=O)N2CCCN2CCOCC2)cc1 (configuration not stated)	i	16µM*	0%	2%	1%	-5%
CCOc1ccc(C(C)=O)cc1N1C(=O)C2C3C=CC(O3)C2C1=O (configuration not stated)	i	7%	-6%	0%	0%	-4%
CN1CCN(c2ncc3nc(-c4ccc(Cl)cc4)c(=O)n(C)c3n2)CC1	i	3.2µM*	-12%	-1%	-3%	2%
N#Cc1c(NC(=O)c2ccncc2)sc2c1CCC2	i	16µM*	-12%	0%	0%	-19%
C(=N\n1cnnc1)/c1ccc2ncccc2c1	i	13µM*	-6%	-3%	1%	-2%
[O-][N+]1=c2ccc(Nc3ccccc3)cc2=NC12CCCCC2	i	13µM*	-10%	0%	-5%	?
CN1C2CCC1CC(OC(=O)C(O)c1ccccc1)C2 (configuration not stated)	.	.	.	-1%	0%[3.08 µM]	.
CCCCSc1nnc(-c2cc(Br)ccc2N)c(=O)[nH]1	i	20µM*	1%	-1%	0%	1%
O=C(O)CCNc1ccccc1C(=O)O	i	11%[11.4 µM]	-3%[11.4 µM]	2%[15.4 µM]	1%[15.4 µM]	-2%[11 µM]
COc1ccc(S(=O)(=O)C(C#N)c2nc3ccccc3nc2N2CCCCC2)cc1 (configuration not stated)	i	-24%	-2%	-2%	-3%	-3%
N#CCCN1CCN(C(=S)c2ccc(-c3cc(Cl)ccc3Cl)o2)CC1	i	2.5µM*	-8%	1%	0%	-21%
